Bioassay records: PubChem BioAssay, The Scripps Research Institute Molecular Screening Center
MITF primary – human MITF inhibition, primary screen; O75030; inhibition, % at 2.6 µM; AID 1259374; hit rate 0.91% among 650,000; AlphaScreen MITF homodimerization, bead proximity signal; in the data active = inhibition above about 50%
TEAD-YAP inh – TEAD-YAP interaction inhibition; hit rate 1.4% among 640,000; inhibition, % at 9.12 µM; HEK-TIYL cells, TEAD-Gal4/YAP UAS-luciferase luminescence; AID 1259422; in the data active = inhibition above about 32%
FBW7 act – activators of human E3 ligase FBW7; Q969H0; AlphaScreen FBW7–phospho-cyclin E peptide binding, activator screen; normalized activity (activation), % at 26.1 µM; hit rate 0.13% among 650,000; AID 1259310; in the data active = normalized activity above about 1.9%;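 note: purified mutant Fbw7 with reduced substrate affinity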
Target sequence (Q969H0 whole entry, looked up): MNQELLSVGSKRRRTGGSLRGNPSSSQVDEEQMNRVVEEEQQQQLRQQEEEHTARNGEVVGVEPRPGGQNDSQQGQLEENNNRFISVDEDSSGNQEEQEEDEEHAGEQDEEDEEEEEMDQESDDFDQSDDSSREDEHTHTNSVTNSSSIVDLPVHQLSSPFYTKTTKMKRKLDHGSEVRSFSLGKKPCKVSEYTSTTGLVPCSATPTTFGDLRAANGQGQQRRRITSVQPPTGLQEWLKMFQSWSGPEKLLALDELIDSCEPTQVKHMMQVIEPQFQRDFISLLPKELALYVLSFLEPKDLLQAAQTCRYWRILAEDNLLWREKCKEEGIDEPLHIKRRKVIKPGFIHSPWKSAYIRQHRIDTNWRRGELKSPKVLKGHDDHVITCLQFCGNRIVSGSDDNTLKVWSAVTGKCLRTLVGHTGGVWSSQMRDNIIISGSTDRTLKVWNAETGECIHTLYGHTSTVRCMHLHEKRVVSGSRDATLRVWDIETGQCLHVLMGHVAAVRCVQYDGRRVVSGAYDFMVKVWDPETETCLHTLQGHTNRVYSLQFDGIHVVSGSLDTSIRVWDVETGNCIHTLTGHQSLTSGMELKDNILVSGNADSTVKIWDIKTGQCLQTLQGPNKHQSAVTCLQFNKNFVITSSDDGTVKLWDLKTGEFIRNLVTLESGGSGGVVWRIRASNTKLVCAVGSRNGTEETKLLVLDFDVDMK
GPR151 ag – activates the human receptor GPR151; Q8TDV0; activation, % at 11.2 µM; hit rate 1% among 650,000; PathHunter beta-arrestin GPR151 cells, luminescence; in the data active = activation above about 4.9%
Large screens that a line does not name were inactive. Sampled rows, rich in hits. Any-hit rate of the full collection: about 3.5%.

CCc1ccc(OC)c(S(=O)(=O)Nc2ccc3c(c2)N(C(=O)COC)CCC3)c1	none
CN1CCN(CCOCCOc2c(Cl)cc(Cl)cc2Cl)CC1	none
COc1ccc(-c2noc(CN(C(=O)Cc3ccc(OC)c(OC)c3)C(C)C)n2)cc1	none
Cn1c2ccccc2n2c(=O)n(CC(=O)Nc3ccccc3-c3ccccc3)nc12	none
CC1=C(C(=O)Nc2ccc(CC(=O)N3CCCCCC3)cc2)SCCO1	none
CCCOc1c(OC)cccc1C1NC(=S)NC(C)=C1C(=O)OC (stereo not given)	none
COc1ccc(CN2CCN(C(=O)c3ccccc3)CC2)cc1	none
CSc1ccc(CNc2ncc(-c3cccc([N+](=O)[O-])c3)n2C)cc1	none
Cc1ccc(C2=NN(C(=O)c3ccncc3)C(c3ccccc3F)C2)cc1 (stereo not given)	TEAD-YAP inh 47
O=C(Nc1ccccc1C(=O)OCCN1CCCC1=O)c1ccc(F)cc1	none
CCC(=O)Nc1cc(-c2nc3cc(C(C)C)ccc3o2)ccc1Cl	TEAD-YAP inh 45.7
CC(=O)N1CCc2c(sc(NC(=O)c3cc(Cl)sc3Cl)c2C#N)C1	none
O=S(=O)(NCc1ccc2c(c1)OCO2)c1ccc(Cc2ccc(S(=O)(=O)NCc3ccc4c(c3)OCO4)cc2)cc1	TEAD-YAP inh 37.6
CN1CCN(C(=O)c2ccc(-c3nc(NCc4nc5ccccc5[nH]4)c4ncn(C5CCCCC5)c4n3)cc2)CC1	none
COc1cc(CN2CCC(O)CC2)cc(Br)c1O	none
Cc1ccc2cc3c(N)c(C(=O)Nc4nc(C)c(C)s4)sc3nc2c1	none
COc1ccccc1CNC(=O)C1CC(=O)N(c2ccc(Br)cc2)C1 (stereo not given)	none
COc1cccc(N2C(=O)/C(=C/c3ccc([N+](=O)[O-])o3)C(=O)NC2=S)c1	MITF primary 71
CN(C)C(=O)CSc1nnc(-c2ccc3c(c2)OCO3)n1C	none
N#Cc1cc2cc3c(cc2nc1SCC(=O)NCc1cccs1)OCCO3	TEAD-YAP inh 46.4
Cc1cc(/C=C2\Sc3ccccc3N2C)cc(C)[n+]1CCCN1CCOCC1	TEAD-YAP inh 41
OCCNCCCCOc1ccc(Cl)cc1	none
N#Cc1c(N)nc(SCC(=O)c2ccc(F)cc2)c(C#N)c1-c1ccc(O)cc1	TEAD-YAP inh 34.2
CCOC(=O)c1csc(NC(=O)c2ccc(S(=O)(=O)N3CCc4ccccc43)cc2)n1	TEAD-YAP inh 35.4
CCC(=O)c1ccc(OCC(O)CN2CCN(c3ccccc3OC)CC2)cc1 (stereo not given)	none
Nc1nnc(CC(=O)N/N=C\c2ccc(O)c(O)c2)s1	MITF primary 52
COc1ccc(C(=O)n2nc(N)c3cc4cc(OC)ccc4nc32)cc1	TEAD-YAP inh 44
CCn1c(/N=C/c2ccc(O)cc2)nc2ccccc21	none
CCCCC(=O)Nc1cc(C)c(Cl)cc1OC	none
CCCn1c(SCC(=O)N2CCCCC2)nnc1C(C)C	none
Cc1ccc(NC(=O)CSC(N)=O)cc1	none
c1ccc(-c2nc(NCc3nc4ccccc4[nH]3)c3ncn(-c4ccsc4)c3n2)cc1	TEAD-YAP inh 58
COc1ccc2cc3c(N)nn(C(=O)c4ccc(Br)o4)c3nc2c1	TEAD-YAP inh 43
Cc1cc(C)nc(SCC(=O)Nc2ccc(N3CCOCC3)c(Cl)c2)n1	TEAD-YAP inh 32
O=C(O)C1CCCCN1S(=O)(=O)c1cccc2nsnc12 (stereo not given)	none
COc1cc(-c2cnc3ccc(NCC4CC4)nn23)ccc1O	none
O=C(Nc1ncc([N+](=O)[O-])s1)c1ccc(Cl)cc1Cl	TEAD-YAP inh 64
O=C(Nc1cc(=O)[nH]c(=O)[nH]1)c1cccc(Br)c1	TEAD-YAP inh 43.6
O=C(O)c1cc(Cl)c(Cl)cc1C(=O)Nc1ccccc1O	none
Brc1cccc(/C=N/Nc2ncnc3nc[nH]c23)c1	TEAD-YAP inh 57
c1ccc(-n2cnc3c(NCCN4CCOCC4)nc(Nc4cnccn4)nc32)cc1	TEAD-YAP inh 48
O=C1NCCN(Cc2c(F)cccc2Cl)C1CC(=O)N1CCOc2ccccc2C1 (stereo not given)	none
CCOC(=O)c1cnc2c(OC)cccc2c1NC1CCCCCC1	TEAD-YAP inh 65.7
COc1ccc(CNC(=O)Cc2nn(C)c(=O)c3ccccc23)cc1	TEAD-YAP inh 38
Cc1ccc(C(=O)c2cc([N+](=O)[O-])ccc2N2CCN(C)CC2)cc1	TEAD-YAP inh 50.8
CCOc1ccc(C(=O)c2oc3ccccc3c2N)cc1	none
Cc1cc(OCCCNCCN)ccc1C(C)C	none
Cn1c(/C=C/c2ccccc2)nc2ccccc21	TEAD-YAP inh 93
CN(C)c1ccc(Nc2nc(N)c3ccccc3n2)cc1	TEAD-YAP inh 91
CNC(=O)c1c(NC(=O)C(C)(C)C)sc2c1CCCC2	none
CC(=O)c1ccc(NC(=O)/C=C/c2ccccc2Cl)cc1	none
CCc1ccc(S(=O)(=O)N2CCN(S(=O)(=O)C3CC3)CC2)s1	none
